Compound activity from PubChem BioAssay.
Only some compounds are listed: those with a hit (about 5.8% of all), similar ones and a draw of the others.
uPA surface inh – inhibitors of cell surface uPA generation; 0.31% of 330,000 active; AID 540303; Potency, µM (doses to about 38.3 µM), for the others: at the top dose activity change, negative = inhibition, actives largely listed as inhibitors; cell surface uPA generation assay, qHTS; active = well fitted inhibition curve with a large enough effect; inconclusive = small, poorly fitted or top-dose-only effect; inactive = no such curve, though single readings can be large or run the other way; tested in mouse RAW 264.7 cells; also: potency is read from the fitted curve at half-maximal effect; % is scaled to controls: 0 for no effect and ±100 for the full control effect; nearly all actives have a fitted effect of over 55% in size
VP16 counter – inhibits Gal4-VP16 luciferase reporter, ROR gamma counter-screen; Potency, µM (titrated, usually from 53.6 µM), inactives show at the top dose activity, negative = inhibition, hits mostly inhibitors; 3.5% of 310,000 active; Drosophila S2 Gal4-VP16 UAS-luciferase, luminescence, 20 h;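 also: Gal4-VP16 expression switched on by copper sulfate through the metallothionein promoter; potency is read from the fitted curve at half-maximal effect; % is scaled to controls: 0 for no effect and ±100 for the full control effect; nearly all actives have a fitted effect of over 50% in size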
RORgamma inh – inhibitors of mouse ROR gamma transcriptional activity. 5.4% of 310,000 active. Potency, µM (titrated, usually from 53.6 µM), for inactives: top-dose activity change, negative = inhibition, actives largely listed as inhibitors. AID 2551. Drosophila S2 Gal4-RORgamma UAS-luciferase reporter, 20 h. P51450; also: potency is read from the fitted curve at half-maximal effect; % is scaled to controls: 0 for no effect and ±100 for the full control effect; nearly all actives have a fitted effect of over 60% in size
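Schneider cells (Drosophila), stable Gal4 DBD–ROR gamma + UAS-luc; 1 hr cmpd preincubation; Cu2+ induction 700 uM final; 20 hr ambient; luminescence.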
TRPV1 potentiator – potentiators of human vanilloid receptor 1 (TRPV1); potentiation, % at 8.33 µM; Q8NER1; TRPV1-expressing cells, Fluo-8 calcium influx, capsaicin EC20 potentiation; 0.02% of 320,000 active; AID 540277; in the data active = potentiation above about 80%; inconclusive = between about 30% and that limit; also: 0% is about no effect
Target sequence (Q8NER1 whole entry, looked up): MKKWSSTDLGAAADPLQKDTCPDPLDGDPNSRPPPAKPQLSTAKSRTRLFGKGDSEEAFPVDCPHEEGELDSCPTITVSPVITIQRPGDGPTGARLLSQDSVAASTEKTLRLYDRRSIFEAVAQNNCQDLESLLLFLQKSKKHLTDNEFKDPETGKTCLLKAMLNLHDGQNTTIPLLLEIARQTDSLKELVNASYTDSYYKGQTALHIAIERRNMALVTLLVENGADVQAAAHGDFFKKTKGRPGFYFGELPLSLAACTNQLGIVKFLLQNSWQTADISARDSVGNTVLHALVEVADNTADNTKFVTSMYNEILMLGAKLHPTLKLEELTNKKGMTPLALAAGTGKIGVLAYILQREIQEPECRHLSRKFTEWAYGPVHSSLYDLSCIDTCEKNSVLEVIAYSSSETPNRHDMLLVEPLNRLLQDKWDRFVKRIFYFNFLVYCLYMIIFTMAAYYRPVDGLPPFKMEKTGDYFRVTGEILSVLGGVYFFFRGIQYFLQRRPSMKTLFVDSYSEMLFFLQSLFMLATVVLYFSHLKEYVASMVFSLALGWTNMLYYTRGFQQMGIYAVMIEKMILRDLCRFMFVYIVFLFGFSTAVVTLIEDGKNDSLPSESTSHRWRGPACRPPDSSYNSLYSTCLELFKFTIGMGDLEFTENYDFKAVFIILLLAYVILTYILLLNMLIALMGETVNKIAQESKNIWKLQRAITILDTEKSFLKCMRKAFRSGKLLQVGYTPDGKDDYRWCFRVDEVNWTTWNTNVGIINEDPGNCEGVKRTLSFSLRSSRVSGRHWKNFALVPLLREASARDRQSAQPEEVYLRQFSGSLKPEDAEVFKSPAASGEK
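Cells expressing TRPV1 were dye-loaded with Fluo-8 and read kinetically: 10 s baseline, 3 min after compound (agonist portion), then 2 min after EC20 capsaicin (allosteric enhancer portion). Calcium-bound dye fluorescence at 480/520 nm.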
TRPV1 agonist – activates the human vanilloid receptor TRPV1 | TRPV1-expressing cells, Fluo-8 calcium influx, agonist mode | activation, % at 8.33 µM | Q8NER1 | 0.19% of 320,000 active; in the data active = activation above about 80%; inconclusive = between about 30% and that limit; also: 0% is about no effect
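TRPV1-expressing cells were cultured overnight at 35.5C and loaded with Fluo-8 calcium dye for 40 to 90 min at room temperature. After a 10 s baseline, compound was added and calcium influx was read kinetically for 3 min (ex 480/em 520 nm).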
Numbers without * were called inactive; i = inactive; ? = inconclusive; . = no result given; [ ] = remark or other dose. Unless noted, calls follow the shape of the dose curve; as a rule, active = well fitted curve in the direction sought with a large enough effect; inconclusive = small, poorly fitted or top-dose-only effect, or another doubt; inactive = no such curve, though single readings can be large; an effect the other way counts as inactive or inconclusive.

SMILES	uPA surface inh	VP16 counter	RORgamma inh	TRPV1 potentiator	TRPV1 agonist
COc1cccc(C=Nc2cc(C)cc(C)c2)c1O	3%	-3%	-26%	-8	-1
COc1ccc(C(=O)O/N=C(\N)Cc2ccc(Cl)c(Cl)c2)cc1OC	-9%	6.3µM*	?	-4	10
Cc1cc(C(F)(F)F)nn1Cc1ccc(C(=O)NCc2ccco2)o1	-22%	?	10µM*	15	5
CCOC(=O)c1cccc(NC(=O)CCc2nc(-c3ccc(C)cc3)no2)c1	10%	-29%	3.2µM*	-27	1
C[C@@]1(C(NC(=O)c2cccs2)c2ccc(-c3ccccc3)cc2)C[C@H]1C1CCCCC1 (some centres not stated)	.	3%	-2%	.	.
CC1CCC(C(C)C)C(P(=O)(c2ccccc2)c2ccccc2)C1 (configuration not stated)	.	-2%	3%	.	.
COCCn1c(SCC(=O)NCCCN2CCCC2=O)nc2ccccc2c1=O	2%	.	.	.	.
CC(=O)Nc1nc(C2COc3ccccc3O2)cs1 (configuration not stated)	-9%	-1%[0.365 µM]	13µM*	-8	9
CCOC(=O)c1c(N)sc(C(=O)Nc2ccc3c(c2)OCO3)c1C	-9%	5.6µM*	?	0	26
Cc1ccc(-n2[nH]c(C)c(/C=N/NC(=O)c3ccc([N+](=O)[O-])cc3)c2=O)c(C)c1	.	5µM*	1.8µM*	-26	29
O=C(CN1CCN(c2ccc(O)cc2)CC1)Nc1cc([N+](=O)[O-])ccc1Cl	-5%	?	-4%	-6	-3
CCC1=NN(C(=O)c2ccc(Cl)cc2)C(O)(c2ccc(C)cc2)C1 (configuration not stated)	-4%	25µM*	18µM*	15	19
CCCCn1c(C)cc2c(c1=O)[C@H]1O[C@](CCCC)(Cc3c1ccc1ccccc31)O2	.	5%[10 µM]	-16%[10 µM]	i	i
CCN(CC)C(=S)SCC(=O)Nc1ccc(S(N)(=O)=O)cc1	12%	18%	4%	4	1
Cc1cc2c(c(=O)n1Cc1ccccc1)C1O[C@](CCCCN3C(=O)c4ccccc4C3=O)(Cc3cc(C#N)ccc31)O2	.	4%[10 µM]	10%[10 µM]	i	i
COc1ccccc1NC(=S)N(CCCN1CCOCC1)Cc1cn(C)c2ccccc12	-16%	-9%	?	-6	0
CCN(CC)Cc1c(C(=O)N/N=C/c2ccc(C)o2)nnn1-c1nonc1N	2%	1%	-44%	3	0
CC(C)(C)N1C(=O)[C@H]2[C@H]3[C@H](O)[C@H](O)C/C(=N/NC(=O)OCc4ccccc4)[C@H]3CC[C@@H]2C1=O	.	7%[10 µM]	23%[10 µM]	.	.
C=C(C)CC(C)(C)C	.	4%	-8%	.	.
CCOc1ccc(/C=N/NC(=O)c2[nH]ncc2Br)c(O)c1	-20%	11µM*	3.5µM*	0	1
Cc1cccc(NC(=S)Nc2ccccn2)c1	4%	6.3µM*	0.5µM*	-13	9
Cc1[nH]n(-c2ccccc2)c(=O)c1C=Nc1ccc(S(=O)(=O)N(C)C)cc1	2%	-5%	7%	-4	-2
Cc1cccnc1Nc1nc(-c2ccc(O)c(O)c2)cs1	?	7.1µM*	-111%	4	9
C(/CCc1ccccc1)=N\Nc1nc2ccccc2[nH]1	-13%	-26%	11µM*	3	0
CCc1cccc(NC(=O)CS(=O)Cc2nc(-c3ccc(C)cc3)oc2C)c1 (configuration not stated)	1%	-4%	11µM*	.	.
SMILES	uPA surface inh	VP16 counter	RORgamma inh	TRPV1 potentiator	TRPV1 agonist
O=S(=O)(NCCc1ccccc1)c1ccc(F)cc1	-8%	3%	21%	0	1
C=CCn1c(C(C)(C)C)nc2ccccc21	-1%	7%	-26%	-24	1
O=C(N/N=C/c1ccc(N2CCOCC2)s1)c1ccccc1Br	2%	-7%	11µM*	9	1
COc1ccc(C(=O)NC(=S)NC(C)C)cc1Br	2%	11µM*	1.8µM*	.	.
CCn1c(=O)cc(OCC(=O)NCc2ccco2)c2ccccc21	-6%	1%	4%	7	-4
C=C(C)Cn1c(-c2ccncc2)n[nH]c1=S	-11%	-15%	13µM*	-8	2
CC12CC[C@@](C(=O)O)(C(=O)C1=O)C2(C)C	.	2%	15%	.	.
CC(C)CCNC(=O)CCCOc1cc(=O)n(C)c2ccccc12	-11%	11%	13µM*	16	-1
O=C(NCc1cc([N+](=O)[O-])ccc1O)c1cccnc1Sc1ccccc1	6%	11µM*	10µM*	-5	-1
CCCC(=O)NC(=S)Nc1ccccc1C(=O)OC	6%	?	16µM*	2	-2
Cc1occc1C(=O)N/N=C/c1ccc(-c2ccccc2)cc1	-8%	?	13µM*	3	5
O=[N+]([O-])c1cccc(Cl)c1Cl	.	-1%	2%	.	.
O=C(c1cccc(F)c1)N1CCC2(CCCN(Cc3nccs3)C2)CC1	.	11%	0%	.	.
COc1cc(SC)ccc1C(=O)Nc1ccc(Cl)cn1	-17%	8.9µM*	7.9µM*	5	1
O=C(NC1CCCCCC1)c1cc2ccccc2oc1=O	-4%	?	10µM*	15	?
CC(=Nc1ccc2c(c1)nc(CO)n2C)C1=C(O)CC(C)(C)CC1=O	-2%	-2%	10%	6	0
O=C(NC1CCCC1)C(c1ccc(F)cc1)N(Cc1ccc(Cl)cc1)C(=O)CCl (configuration not stated)	-1%	2%	-8%	7	0
O=C(NC(=S)Nc1cc(-c2nc3ccccc3[nH]2)ccc1Cl)c1ccc2c(c1)OCO2	-8%	-11%	13µM*	20	4
CCOc1ccc(NC(=O)c2ccc3c(=O)n(-c4ccc(OC)cc4OC)c(=S)[nH]c3c2)cc1	.	16µM*	?	-1	?
COc1ccc(-c2ocnc2C(=O)N2CCN(C(c3ccccc3)c3ccccc3)CC2)cc1	-2%	-16%	?	-6	20
CCOc1ccc(NC(=O)c2c(NC(=O)CNCCN3CCOCC3)sc3c2CCC3)cc1	-17%	0.1µM*	0.56µM*	-12	27
COc1ccc(CCNC(=S)Nc2ccc(C)cc2C)cc1	7%	7.1µM*	4µM*	-16	13
NS(=O)(=O)c1cc(-c2nn[nH]n2)c(NCc2cccs2)cc1Cl	.	-1%	0%	.	.
Cc1ccc2nc3c(cc(S(=O)(=O)c4ccccc4)c(=N)n3Cc3ccco3)c(=O)n2c1	-6%	-14%	-30%	-6	5
O=C(Nc1ccccc1O)c1ccccc1O	-13%	?	?	2	11
